The values that follow come from PubChem BioAssay.

Active and inactive are the calls of the source.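 Rule for the calls: active = z-score of at least 1.8 in each of two replicates, scored against plate mean and spread of sample wells; inactive = the rest.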

This assay in a line: galactose survival enhancers in mitochondrial complex I cybrids – cell-based, galactose medium, ATP luminescence, primary screen (AID 1645843).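 Note: positive z means more ATP and so rescue of galactose-driven cybrid death.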 Particulars: complex I mutant cybrid cells, 72 h, hits give high values.
As to `Cc1nc(C(=O)N(Cc2cccnc2)Cc2ccc3c(c2)OCO3)cs1`, the z-score was -0.675 (inactive).
On to `CNCc1cn(C2CCN(CCC(C)CCCC(C)(C)O)CC2)nn1` (stereo not given), for which the z-score is -0.56 (inactive).
In the case of `CCCC[C@@H](N)C(=O)N1CCC(n2cc(CCCO)nn2)CC1` it was -0.47 (inactive); in that of `CCN(C(=O)c1cc(-c2cnc(C(C)C)nc2)nc2cc(F)ccc12)C(C)C`, -0.47 (inactive).
For `COc1ccc(C(=O)N2CCN(C(=O)c3cc(C)c(C)cc3C)CC2)cc1`, the z-score is 0.125 (inactive).
Next, `Cc1cccc2c(=O)n(Cc3ccc(Cl)s3)cnc12`: 0.23 (inactive); `CCn1cc(-c2cc(C(=O)N3CCCCCC3)c3cccc(C)c3n2)cn1`: 0.305 (inactive).
Regarding `C=C1C2(C(=O)N3CCC(CCN4CCCC4=O)CC3)CCC(C2)C1(C)C` (stereo not given), the z-score was -0.41 (inactive).
Next, `CC(C)CCC(=O)N(C)CCCC1CCCC1`: -0.145 (inactive); `CC1(C)CC(CC(=O)N2CCC(n3cc(C(C)(C)O)nn3)CC2)CC(C)(C)N1`: -0.57 (inactive); `CCCn1nc(NC(=O)Cn2ccc(-c3ccc(F)cc3)n2)c2ccccc21`: -1.28 (inactive).
In the case of `CC(CCCC(C)(C)O)CCNCC1(CO)CCC1` (stereo not given) it was -0.48 (inactive).
As to `Cn1ccnc1-c1ccccc1C(=O)N1CCN(Cc2cccc(Cl)c2)CC1`, the z-score is 0.665 (inactive).
For the molecule `CCCC(C)c1nc2c(cnn2CC(C)C)[nH]1` (stereo not given), the z-score is 1.06 (inactive).
In the case of `CCC1(CC)CC1C(=O)N1CCCCC1CCn1ccnc1C` (stereo not given) it was -0.475 (inactive); in that of `CCOC(=O)c1ccc(N2CCN(CC(C)C)C(=O)C2C)nc1` (stereo not given), -0.53 (inactive); in that of `Cc1ccc(C(=O)N2CCNC(=O)C2Cc2ccccc2)c(F)c1` (stereo not given), -0.535 (inactive).
Next, `COC(=O)c1ccccc1C(=O)N1CCNC(=O)C1Cc1ccccc1` (stereo not given): -0.485 (inactive); `CNCCCNC1CCN(c2ccc(-c3cccc(F)c3)cc2)CC1`: -1.3 (inactive).
`CCN(CC)C(=O)c1cc(-c2cnc(C(C)C)nc2)nc2c(C)cccc12`: the z-score was -1.09 (inactive).
Next, `CC(C)C1C(=O)N(C)CCN1C(=O)Nc1nc(-c2ccccc2)ns1` (stereo not given): -0.345 (inactive); `Cc1ccc2nc(-c3cnc(CCC(C)C)nc3)c(C)c(C(=O)N(C)C)c2c1`: -0.51 (inactive); `Cc1cccnc1CC(C)N(C)C(=O)c1cc(-c2cncnc2)nc2c(C)cccc12` (stereo not given): 1.18 (inactive).
Turning to `CC(C)Oc1cccc(C(=O)N2CCC(n3cc(C(C)(C)O)nn3)CC2)c1`, the z-score was -0.52 (inactive).
Next, `COC(=O)CN1CCN(c2cc(OC)ncn2)CC1=O`: -0.535 (inactive).
In the case of `Cc1cc(C)n(CC(C)n2cnc3sc4c(c3c2=O)CCCCC4)n1` (stereo not given) it was 2.45 (active); in that of `O=C(NC(Cn1cccn1)c1ccccc1)c1ccc2nccnc2c1` (stereo not given), 1.25 (inactive); in that of `O=C1CCCc2occ(C(=O)N3CCc4[nH]nc(C5CCC5)c4C3)c21`, 0.15 (inactive).
Next, `OCCCCCNc1nccc(-c2cnn(-c3ccc(F)cc3)c2)n1`: -0.895 (inactive); `CC1Cc2cc(C(=O)N3CCC(n4cc(CCO)nn4)CC3)ccc2O1` (stereo not given): 0.36 (inactive).
Regarding `Cc1cccc(CN(C)Cc2ccc(-c3nc(C(F)(F)F)c(C)c(=O)[nH]3)cc2)n1`, the z-score was 0.78 (inactive).
For the molecule `Cc1ccc2nc(Cn3cnc4ccc(F)cc4c3=O)cn2c1`, the z-score is -0.15 (inactive).
On to `Cc1nnc2ccc3nnc(-c4cc(Cl)ccc4OC(C)C)n3n12`, for which the z-score is -0.5 (inactive).
In the case of `Cn1ncc(NC(=O)Cn2ccc(-c3ccccc3C(F)(F)F)n2)n1` it was 1.12 (inactive).
In the case of `CCn1cc(CN(C(=O)c2cnc3ccccn3c2=O)C(C)C)cn1` it was 0.18 (inactive); in that of `COc1ccc(C(=O)N2CCNC(=O)C2Cc2ccccc2)cc1F` (stereo not given), -0.505 (inactive); in that of `CCN1CC(Cn2cnc3c(C)c(C)ccc3c2=O)CC1=O` (stereo not given), -0.145 (inactive).
In the case of `CSCc1ccc(C(=O)Nc2cccc3cccnc23)o1` it was 1.12 (inactive); in that of `COc1cccc(-n2cc(-c3ccnc(N(C)Cc4cccnc4)n3)cn2)c1`, 0.62 (inactive); in that of `O=C(C1CCCCCC1)N1CCC(Cn2cc(CCCO)nn2)CC1`, -0.325 (inactive).
